Molecules are shown by their SMILES. “And” between values parts separate entries of the source, which are not always exact repeats. Equal values may be shown once. Records with an inconclusive call do not appear. More than one record can exist for a structure, and the calls need not agree. The source made the active and inactive calls. Unless noted, calls follow the shape of the full dose curve.

The record followed here is PubChem BioAssay (Tox21).

The target of assay [1] is Gonadotropin-releasing hormone receptor (Homo sapiens) (UniProt P30968). Briefly: Human gonadotropin-releasing hormone receptor (GnRHR) small molecule agonists, calcium flux assay in GnRHR-HEK293 cells (AID 1920063). Also: nearly all actives have a fitted effect of over 35% in size. Also: potency is read from the fitted curve at half-maximal effect. In outline: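 Compounds dissolved in DMSO are pin-transferred onto dye-loaded GnRHR-HEK293 cells, which were seeded 18 h before at 37 C/5% CO2. Calcium signal is read as fluorescence intensity at 1 s intervals for 3 min.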
Chain of Gonadotropin-releasing hormone receptor (Homo sapiens) (P30968 whole entry, looked up): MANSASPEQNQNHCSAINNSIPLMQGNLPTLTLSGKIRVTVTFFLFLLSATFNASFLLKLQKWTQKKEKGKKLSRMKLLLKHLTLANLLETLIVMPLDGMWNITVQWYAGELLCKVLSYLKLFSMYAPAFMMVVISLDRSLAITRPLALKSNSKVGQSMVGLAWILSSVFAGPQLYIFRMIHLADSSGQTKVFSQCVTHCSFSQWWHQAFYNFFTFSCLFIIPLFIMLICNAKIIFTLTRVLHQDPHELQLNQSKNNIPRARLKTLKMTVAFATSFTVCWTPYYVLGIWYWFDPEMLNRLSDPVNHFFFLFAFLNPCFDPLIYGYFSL

Assay [2] deals with KiSS-1 receptor (Homo sapiens) (UniProt Q969F8). Briefly: Human kisspeptin (KISS1R) small molecule agonists, calcium flux assay in KISS1R-HEK293 cells (AID 1920064; active = well fitted activation curve with a large enough effect in the repeat runs). In outline: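 Cell line: HEK293, stable human KISS1R. Dye loading 1 h at 37 C after 18 h culture. Read: kinetic fluorescence, 480/540 nm, 3 min at 1 s intervals.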
Chain of KiSS-1 receptor (Homo sapiens) (Q969F8 whole entry, looked up): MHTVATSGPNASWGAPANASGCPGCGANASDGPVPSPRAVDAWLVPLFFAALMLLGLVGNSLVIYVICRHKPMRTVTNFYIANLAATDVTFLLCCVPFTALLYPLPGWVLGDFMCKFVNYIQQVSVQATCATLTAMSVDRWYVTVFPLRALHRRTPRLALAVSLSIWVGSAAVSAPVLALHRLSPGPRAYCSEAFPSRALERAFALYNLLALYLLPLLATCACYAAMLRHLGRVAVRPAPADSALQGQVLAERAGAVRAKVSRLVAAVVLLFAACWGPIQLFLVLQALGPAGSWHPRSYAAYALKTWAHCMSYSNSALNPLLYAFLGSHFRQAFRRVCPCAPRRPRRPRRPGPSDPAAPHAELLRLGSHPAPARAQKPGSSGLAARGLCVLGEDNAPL
Assay [3] in a line: G protein-coupled receptor (GPCR) small molecule agonists, calcium flux assay: HEK293 wild type cell line counter screen (AID 1920065). In a few lines:
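Tox21 10K compounds, 15 concentrations each in triplicate, pin-transferred in DMSO onto dye-loaded cells; kinetic read at 480/540 nm for 3 min, 1 s intervals.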

Assay [4] can be described thus: p53 small molecule agonists, cell-based qHTS assay with human liver microsomes: qHTS cell viability counter screen (AID 1963579). Also: nearly all actives have a fitted effect of over 45% in size. Also: potency is read from the fitted curve at half-maximal effect. In outline: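 p53RE-bla cells, 4,000/well, dosed 5 hours after plating, with human liver microsomes (0.5 mg/mL final) plus NADPH (0.5 mg/mL final), 16 hours at 37 C. Viability read as CellTiter-Glo luminescence after 30 min at room temperature.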

Assay [5] in a line: p53 small molecule agonists, cell-based qHTS assay with rat liver microsomes: qHTS cell viability counter screen (AID 1963580). Also: nearly all actives have a fitted effect of over 45% in size. In outline: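 Cytotoxicity counter screen: intracellular ATP read by CellTiter-Glo luminescence in the p53 reporter wells. HCT-116 p53RE-bla cells were treated for 16 h at 37 C alongside rat liver microsomes and NADPH, each 0.5 mg/mL final.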
Background: Quantitative high-throughput screening tests each substance at several concentrations.

Assay [6] in a line: p53 small molecule agonists, cell-based qHTS assay: qHTS cell viability counter screen (AID 1963581). Also: nearly all actives have a fitted effect of over 45% in size. Also: potency is read from the fitted curve at half-maximal effect. In a few lines:
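ATP content measured by luminescence in HCT-116 p53RE-bla cells treated 16 h at 37 C, same wells as the reporter screen.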

The nature of assay [7]: p53 small molecule agonists, cell-based qHTS assay (AID 1963582; active = well fitted activation curve with a large enough effect in the signal ratio in the repeat runs, not every such curve was filed as active; the % refers to the signal ratio). In outline:
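16 h compound exposure (37 C) of p53 response element–bla cells, preceded by 5 h recovery at 37 C/5% CO2; read-out via LiveBLAzer B/G FRET substrate, 2 h RT, fluorescence intensity.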

For assay [8], the target named is 5-hydroxytryptamine receptor 2A (Homo sapiens) (UniProt P28223). Briefly: 5-hydroxytryptamine receptor 2A (HTR2A) small molecule antagonists, cell-based qHTS assay (AID 1963586). Also: nearly all actives have a fitted effect of over 45% in size. Also: potency is read from the fitted curve at half-maximal effect. In outline:
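CHO cells stably expressing human HTR2A were plated for 18 h at 37 C, then loaded with calcium dye for 1 h. Compounds were preincubated 5 min at room temperature before DOI (4 nM solution) was added. Kinetic fluorescence was read for 3 min.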

For assay [9] the target is unchanged. The assay can be described thus: 5-hydroxytryptamine receptor 2A (HTR2A) small molecule agonists, cell-based qHTS assay (AID 1963587). Also: nearly all actives have a fitted effect of over 30% in size. Also: potency is read from the fitted curve at half-maximal effect. In a few lines: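 Kinetic calcium-flux fluorescence (2 min, 1 sec intervals) after compound addition in agonist mode. HTR2A-CHO cells were cultured 18 h, then dye-loaded 1 h at 37 C.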
Assay [10] has as its target Muscarinic acetylcholine receptor M1 (Homo sapiens) (UniProt P11229). Briefly: Cholinergic receptor muscarinic 1 (CHRM1) small molecule agonists, cell-based qHTS assay (AID 1963589). Also: nearly all actives have a fitted effect of over 35% in size. In a few lines: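 Homogeneous fluorescence calcium flux, agonist mode. Human M1-expressing CHO cells; compound dosed at 15 concentrations, three independent runs; signal sampled every 1 sec.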

The nature of assay [11]: cAMP Responsive Elements (CRE) small molecule agonists, cell-based qHTS assay (AID 1963590). In outline:
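HEK 293T cells stably bearing CRE-bla were plated at 2,000 cells per well and rested 18 h. Compounds, positive controls or DMSO were added for 3 h at 37 C. LiveBLAzer B/G substrate was then loaded for 2 h at room temperature.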

A short description of assay [12]: cAMP Responsive Elements (CRE) small molecule antagonists, cell-based qHTS assay (AID 1963591; active = well fitted inhibition curve with a large enough effect in the signal ratio in the repeat runs, not every such curve was filed as active; the % refers to the signal ratio). In outline:
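First, CRE-bla HEK293T cells settled 18 h at 37 C. Next, compound and 0.25 uM final NKH477 were applied for 3 h. Last, LiveBLAzer B/G substrate was loaded for 2 h at room temperature.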

The target of assay [13] is Beta-2 adrenergic receptor (Homo sapiens) (UniProt P07550). Briefly: Adrenergic beta2 receptor (ADRB2) small molecule antagonists, cell-based qHTS assay (AID 1963592). Also: series mostly up to about 92 µM; nearly all actives have a fitted effect of over 50% in size. In a few lines:
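Assay format: CHO-ADRB2 cells, 18-20hr seeding at 37C/5% CO2, then compound plus 1nM isoproterenol agonist mix for 0.5hr RT. Homogeneous time-resolved fluorescence cAMP detection after 1hr, expressed as 665/615 nm ratio.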

Assay [14] deals with D(2) dopamine receptor (Homo sapiens) (UniProt P14416). The assay can be described thus: Dopamine D2 receptor (DRD2) small molecule antagonists, cell-based qHTS assay (AID 1963595; active = well fitted inhibition curve with a large enough effect in the signal ratio in the repeat runs, with a control signal flat; the % refers to the signal ratio; also: potency is read from the fitted curve at half-maximal effect). In outline: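 HEK293 cells stably expressing DRD2 were preincubated with 0.1 mM Ro20-1724, then with compound for 10 min at room temperature. Cells were stimulated with 200 nM NKH477 plus 12 nM quinpirole for 30 min, and cAMP was read by HTRF.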
Chain of D(2) dopamine receptor (Homo sapiens) (P14416 whole entry, looked up): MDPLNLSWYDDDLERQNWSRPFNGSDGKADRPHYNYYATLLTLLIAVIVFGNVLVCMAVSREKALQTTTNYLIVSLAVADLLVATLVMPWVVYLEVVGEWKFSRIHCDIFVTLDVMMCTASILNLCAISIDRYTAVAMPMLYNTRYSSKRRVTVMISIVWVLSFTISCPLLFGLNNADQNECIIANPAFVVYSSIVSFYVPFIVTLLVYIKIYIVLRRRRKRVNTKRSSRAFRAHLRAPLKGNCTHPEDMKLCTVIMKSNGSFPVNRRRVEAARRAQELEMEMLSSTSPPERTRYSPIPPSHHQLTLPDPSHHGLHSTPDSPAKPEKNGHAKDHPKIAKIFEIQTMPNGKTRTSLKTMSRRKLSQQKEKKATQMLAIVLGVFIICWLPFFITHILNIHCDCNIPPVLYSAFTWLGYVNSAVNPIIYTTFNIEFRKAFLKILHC

The target is the same in assay [15]. The assay can be described thus: Dopamine D2 receptor (DRD2) small molecule agonists, cell-based qHTS assay (AID 1963594). Also: nearly all actives have a fitted effect of over 35% in size. In a few lines:
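cAMP accumulation in DRD2-HEK293 cells measured by HTRF after 1 h detection; compounds added 10 min before NKH477 (200nM […]) forskolin-analogue stimulation, 30 min at room temperature, with Ro20-1724 present at 0.1 mM final.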

Assay [16] in a line: p53 small molecule agonists, cell-based qHTS assay with human liver microsomes (AID 1963577). In outline:
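p53RE-bla cells, 4,000/well, compound added after 5 h, with human liver microsomes 0.5 mg/mL and NADPH 0.5 mg/mL final; 16 h at 37 C, then LiveBLAzer 2 h RT, fluorescence.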

Assay [17] in a line: p53 small molecule agonists, cell-based qHTS assay with rat liver microsomes (AID 1963578). In outline:
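p53RE-bla cells, 4,000/well, pre-incubated 5 h, then given compounds plus rat liver microsomes (0.5 mg/mL final) and NADPH (0.5 mg/mL final). Incubation 16 h at 37 C; beta-lactamase reporter read by LiveBLAzer fluorescence after 2 h at room temperature.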

The target of assay [18] is Muscarinic acetylcholine receptor M1 (Homo sapiens) (UniProt P11229). Briefly: Cholinergic receptor muscarinic 1 (CHRM1) small molecule antagonists, cell-based qHTS assay (AID 1963588). Also: nearly all actives have a fitted effect of over 40% in size. Also: potency is read from the fitted curve at half-maximal effect. In outline:
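Compounds were tested at 15 concentrations in three independent runs. Dye-loaded CHRM1-CHO cells were exposed 5 min at room temperature before stimulation by acetylcholine added at 50nM. Intracellular calcium was read kinetically on FDSS for 3 min.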

The target in assay [19] is Beta-2 adrenergic receptor (Homo sapiens) (UniProt P07550). Briefly: Adrenergic beta2 receptor (ADRB2) small molecule agonists, cell-based qHTS assay (AID 1963593).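 Also: CHO cells stably overexpressing human ADRB2.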 In a few lines: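 CHO cells stably over-expressing ADRB2 were plated overnight at 37C, then dosed with compounds plus a stimulation mix containing 100uM IBMX and 25uM Ro-20-1724 for 0.5hr at room temperature. cAMP was measured by HTRF competition, 1hr.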
Chain of Beta-2 adrenergic receptor (Homo sapiens) (P07550 whole entry, looked up): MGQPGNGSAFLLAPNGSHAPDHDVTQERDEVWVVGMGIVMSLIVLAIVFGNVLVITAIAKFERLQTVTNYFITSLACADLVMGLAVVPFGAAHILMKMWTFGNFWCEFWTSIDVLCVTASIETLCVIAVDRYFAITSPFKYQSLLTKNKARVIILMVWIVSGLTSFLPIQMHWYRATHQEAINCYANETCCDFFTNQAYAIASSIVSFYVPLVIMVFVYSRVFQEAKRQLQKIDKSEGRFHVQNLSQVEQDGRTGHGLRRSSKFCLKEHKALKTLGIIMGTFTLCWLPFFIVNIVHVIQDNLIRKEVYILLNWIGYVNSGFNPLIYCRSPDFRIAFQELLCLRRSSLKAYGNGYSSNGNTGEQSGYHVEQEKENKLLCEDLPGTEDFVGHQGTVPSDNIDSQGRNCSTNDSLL

Chain of Muscarinic acetylcholine receptor M1 (Homo sapiens) (P11229 whole entry, looked up): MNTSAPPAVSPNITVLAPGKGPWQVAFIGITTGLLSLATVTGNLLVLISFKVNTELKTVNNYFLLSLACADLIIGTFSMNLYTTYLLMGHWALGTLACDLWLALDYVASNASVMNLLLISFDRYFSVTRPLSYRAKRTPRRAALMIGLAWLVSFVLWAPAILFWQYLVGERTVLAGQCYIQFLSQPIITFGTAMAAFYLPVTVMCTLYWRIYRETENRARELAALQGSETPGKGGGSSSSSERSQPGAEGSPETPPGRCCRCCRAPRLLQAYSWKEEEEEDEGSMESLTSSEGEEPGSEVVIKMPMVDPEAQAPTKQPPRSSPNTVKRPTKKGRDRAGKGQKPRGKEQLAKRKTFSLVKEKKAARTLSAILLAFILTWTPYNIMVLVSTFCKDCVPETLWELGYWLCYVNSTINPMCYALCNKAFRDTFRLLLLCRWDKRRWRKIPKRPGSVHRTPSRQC
Chain of 5-hydroxytryptamine receptor 2A (Homo sapiens) (P28223 whole entry, looked up): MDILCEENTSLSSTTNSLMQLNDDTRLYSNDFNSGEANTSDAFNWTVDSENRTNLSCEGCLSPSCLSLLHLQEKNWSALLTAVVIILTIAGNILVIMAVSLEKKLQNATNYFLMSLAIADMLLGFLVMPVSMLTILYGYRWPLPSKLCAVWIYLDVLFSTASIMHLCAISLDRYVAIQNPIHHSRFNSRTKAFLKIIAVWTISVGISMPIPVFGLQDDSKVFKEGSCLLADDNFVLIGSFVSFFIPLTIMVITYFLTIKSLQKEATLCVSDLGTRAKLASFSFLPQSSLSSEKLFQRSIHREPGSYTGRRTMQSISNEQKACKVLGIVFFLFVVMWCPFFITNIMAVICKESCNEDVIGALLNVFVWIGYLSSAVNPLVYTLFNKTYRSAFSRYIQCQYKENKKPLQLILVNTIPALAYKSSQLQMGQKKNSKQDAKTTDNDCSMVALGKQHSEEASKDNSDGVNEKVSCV

With `COP(=S)(OC)Oc1ccc([N+](=O)[O-])c(C)c1`, the Potency entry in [1], in [2], in [3], in [4], in [5] and in [7] was “inactive” throughout. The Potency entry in [8], in assay [9], in assay [10], in assay [11], in [12] and in assay [13] was “inactive” each time. Besides, the Potency entry in assay [14] was “inactive”. Further, the Potency in assay [6] was 0.363 µM (active).

Turning to `CCOC(=O)[C@]1(c2ccccc2)Oc2ccccc2[C@@H]1N`, the Potency entry in assay [1], in [2], in assay [3], in assay [4], in assay [5] and in [6] was “inactive” each time. Also, the Potency result in [8], in assay [9], in assay [10], in [13] and in assay [15] was “inactive” each time.

Take `CC(C)(c1cc(Cl)c(O)c(Cl)c1)c1cc(Cl)c(O)c(Cl)c1`: the Potency in assay [1] is 38.9 µM (active); in assay [4], 40.8 µM (active); in assay [8], “inactive and 13.3 µM (active)”; in assay [9], 55 µM (active) and 24.5 µM (active); in assay [18], 33.4 µM (active) and inactive. In addition, the Potency entry in assay [2], in assay [3], in [16], in [17], in assay [5] and in [6] was “inactive” in each case. The Potency entry in assay [10], in [12] and in assay [14] was “inactive” throughout.

For the compound `C#CCN1C(=O)COc2cc(F)c(N3C(=O)C4=C(CCCC4)C3=O)cc21`, the Potency entry in [1], in assay [2], in assay [3], in [4], in [5] and in assay [6] was “inactive” each time. Besides, the Potency entry in [8], in assay [9], in assay [10], in assay [12], in [13] and in assay [19] was “inactive” in each case. For the same compound, the Potency result in [15] and in assay [14] was “inactive” throughout.

`c1cc[c]([Hg][c]2ccccc2)cc1`: the Potency result in [1], in assay [2], in [3], in assay [16], in assay [17] and in assay [8] was “inactive” throughout. In addition, the Potency result in assay [9], in assay [18], in [10] and in assay [15] was “inactive” in each case. In addition, the Potency in [14] was 4.33 µM (active).

With `c1cncc([C@@H]2CCCCN2)c1`, the Potency result in assay [1], in assay [2], in assay [3], in [17], in assay [4] and in assay [5] was “inactive” each time. Besides, the Potency entry in assay [8], in assay [9], in assay [18], in [10], in assay [12] and in [13] was “inactive” in each case. In addition, the Potency entry in assay [15] and in [14] was “inactive” in each case.

Consider `C1=CCC=C1`, for which the Potency result in assay [1], in [2], in assay [3], in [4], in assay [5] and in assay [6] was “inactive” throughout. Besides, the Potency entry in assay [8], in assay [18], in [11], in assay [12], in [13] and in [19] was “inactive” throughout. Moreover, the Potency result in assay [15] and in [14] was “inactive” each time.

For the compound `Clc1ccc(CO/N=C(\Cn2ccnc2)c2ccc(Cl)cc2Cl)c(Cl)c1`, the Potency result in assay [1], in assay [2], in [3], in assay [16], in assay [17] and in assay [4] was “inactive” throughout. Further, the Potency entry in assay [5], in assay [11], in assay [19] and in [15] was “inactive” throughout.
